In ChEMBL document CHEMBL1157539, “Thousands of chemical starting points for antimalarial lead identification” (Nature, 2010) one finds Inhibition data, which are given here for 30 molecules.

Type in all cases: functional
Assay [1] relates to Plasmodium falciparum. Kind of assay: GSK_TCMDC: Inhibition of Plasmodium falciparum 3D7 in whole red blood cells, using parasite LDH activity as an index of growth. Test compounds present at 2uM.
Assay [2] has as its system Plasmodium falciparum. Kind of assay: GSK_TCMDC: Inhibition of Plasmodium falciparum Dd2 in whole red blood cells, using parasite LDH activity as an index of growth. Test compounds present at 2uM.
For the next assay, the system named is HepG2. Briefly: GSK_TCMDC: Percent inhibition of human HepG2 cell line. Test compounds present at 10uM.

As usually defined, the Inhibition is the share of the control response that was lost under treatment. Low readings indicate a weak effect, high ones a strong effect. On to `Nc1c2ccccc2nc2cc(C(F)(F)F)ccc12`, for which the Inhibition was found to be 100% in the assay on Plasmodium falciparum [1], 49% with Plasmodium falciparum [2] and 8% in the assay on HepG2.

With `FC(F)(F)c1cccc(CNC2CCN(CC3CCCCC3)CC2)c1.O=C(O)C(F)(F)F`, the Inhibition is listed as 100% in the assay on Plasmodium falciparum [1], 12% in the assay with Plasmodium falciparum [2] and 0% in the assay with HepG2.

On to `CC1(C)N=C(N)N=C(NOCc2ccc(Cl)c(Cl)c2)N1`, for which the Inhibition is listed as 96% in the assay with Plasmodium falciparum [1], 27% in the assay on Plasmodium falciparum [2] and 5% in the assay with HepG2.

For the molecule `O=C(Nc1cccc(CN2CCCN(Cc3ccc(O)cc3)CC2)c1)c1cc2ccccc2s1.O=C(O)C(F)(F)F`, the Inhibition with Plasmodium falciparum [1] is recorded as 100%; in the assay with Plasmodium falciparum [2], 90%; in the assay on HepG2, 27%.

As for `Cl.O=C(NC1CCC(N2CCN(c3cccc4[nH]ccc34)CC2)CC1)c1cc2cccnc2[nH]1` (stereo not given), the Inhibition is 99% with Plasmodium falciparum [1], 85% in the assay on Plasmodium falciparum [2] and 9% with HepG2.

For the molecule `Cn1cncc1-c1ccc2c(-c3ccsc3)cnc(N)c2c1`, the results for the Inhibition in the assay on Plasmodium falciparum [1], in the assay on Plasmodium falciparum [2] and in the assay with HepG2 were 97%, 72% and 41%, respectively.

For `CCn1c(-c2nc(-c3ccnc(N4CCN(C)CC4)c3)cnc2N)nc2cc(S(C)(=O)=O)ccc21`, the Inhibition is 100% with Plasmodium falciparum [1], 76% with Plasmodium falciparum [2] and 44% in the assay on HepG2.

Take `Cc1ccc(CN2CCCCC(NC(=O)c3cc4ccccc4s3)C2)cc1.O=C(O)C(F)(F)F` (stereo not given): the Inhibition is on record as 94% in the assay with Plasmodium falciparum [1], 8% in the assay with Plasmodium falciparum [2] and 9% in the assay with HepG2.

On to `COc1ccc2nccc(N3CCCN(CCNS(=O)(=O)c4ccc5c(c4)NC(=O)CS5)CC3)c2n1.Cl`, for which the Inhibition is 97% in the assay with Plasmodium falciparum [1], 15% in the assay with Plasmodium falciparum [2] and 0% in the assay with HepG2.

For `CS(=O)(=O)c1cccc(-c2cnc3[nH]cc(-c4ccc(CCC(=O)O)cc4)c3c2)c1`, the Inhibition is listed as 97% with Plasmodium falciparum [1], 99% in the assay with Plasmodium falciparum [2] and 1% in the assay with HepG2.

Consider `CCC1CN(CCCn2c3ccccc3c3ccccc32)C(CC)CN1.Cl` (stereo not given), for which the Inhibition in the assay on Plasmodium falciparum [1] is 89%; with Plasmodium falciparum [2], 0%; in the assay on HepG2 it was 69%.

Turning to `Cn1nc(C(F)(F)F)c(-c2ccc(F)cc2)c1NC(=O)Nc1ccccc1`, the Inhibition in the assay with Plasmodium falciparum [1] is 100%; in the assay on Plasmodium falciparum [2], 99%; in the assay with HepG2 it was 3%.

With `CCOc1ccc(-c2nonc2NC(=O)c2ccccc2Cl)cc1OCC`, the Inhibition in the assay on Plasmodium falciparum [1] is listed as 100%; in the assay with Plasmodium falciparum [2], 100%; in the assay with HepG2 it was 3%.

As to `CC(C(=O)N1CCCC1)N1CCN(C(c2ccccc2)c2ccccc2)CC1` (stereo not given), the Inhibition in the assay with Plasmodium falciparum [1] was 82%; in the assay on Plasmodium falciparum [2], 56%; in the assay on HepG2, 0%.

Turning to `COc1c(C2CCN(CCCCNC(=O)c3cc(-c4ccc(C#N)cc4)n[nH]3)CC2)ccc2c1CCCC2`, the figures for the Inhibition in the assay with Plasmodium falciparum [1], in the assay on Plasmodium falciparum [2] and in the assay with HepG2 were 86%, 15% and 36%, respectively.

Consider `O=C(Nc1nc(-c2ccccn2)cs1)c1ccccc1COc1ccccc1`, for which the Inhibition came to 83% with Plasmodium falciparum [1], 42% in the assay on Plasmodium falciparum [2] and 34% in the assay with HepG2.

Regarding `O=C(NCc1ccccc1F)c1ccc(N2CCC(NCc3cccc(-n4cccn4)c3)CC2)cc1`, the values for the Inhibition with Plasmodium falciparum [1], in the assay with Plasmodium falciparum [2] and with HepG2 were 89%, 3% and 9%, respectively.

On to `O=C(NCCCCNCC(Cc1cccc([O-])c1)c1ccccc1)c1ccc(NC(=O)c2ccc(Cl)cc2)cc1.[Na+]` (stereo not given), for which the Inhibition turned out to be 96% in the assay on Plasmodium falciparum [1], 1% in the assay on Plasmodium falciparum [2] and 0% in the assay with HepG2.

For the molecule `CCN(CC)C(C)(C)CN(Cc1ccc(-c2ccc(C(F)(F)F)cc2)cc1)C(=O)Cn1c(CCc2cccc(F)c2F)nc(=O)c2ccccc21.O=C(O)C(O)C(O)C(=O)O`, the Inhibition in the assay on Plasmodium falciparum [1] came to 91%; in the assay on Plasmodium falciparum [2], 79%; with HepG2, 53%.

Turning to `CN(C)c1ccc(C2(c3ccccc3)N=C(N)N(CCCc3ccccc3)C2=O)cc1.O=C(O)C(F)(F)F` (stereo not given), the Inhibition turned out to be 99% in the assay with Plasmodium falciparum [1], 97% in the assay on Plasmodium falciparum [2] and 4% with HepG2.

For `Cc1ccc(Nc2nccc(NCC(O)c3cccc(F)c3)n2)cc1` (stereo not given), the Inhibition came out at 95% with Plasmodium falciparum [1], 26% in the assay on Plasmodium falciparum [2] and 24% in the assay with HepG2.

Turning to `CC(=O)N(Cc1nc(-c2cc(C(F)(F)F)cc(C(F)(F)F)c2)cs1)c1c(C)cccc1C`, the Inhibition in the assay with Plasmodium falciparum [1] amounted to 100%; in the assay with Plasmodium falciparum [2] it was 99%; with HepG2, 0%.

As to `O=C(NC(=O)c1ccccc1O)c1ccccc1O`, the Inhibition was found to be 97% in the assay on Plasmodium falciparum [1], 79% in the assay on Plasmodium falciparum [2] and 0% in the assay with HepG2.

As to `CC(C)CC(C)NC(=O)C1Cc2c([nH]c3cc(Cl)ccc23)C2(CCN(CCc3ccccc3)CC2)N1` (stereo not given), the Inhibition in the assay with Plasmodium falciparum [1] was 95%; in the assay on Plasmodium falciparum [2], 65%; with HepG2 it was 15%.

Take `CN1CCC(C(=O)N(Cc2ccc(-c3ccc(CNCCc4ccc(S(C)(=O)=O)cc4)cn3)cc2)Cc2cccc(F)c2)CC1.O=C(O)C(F)(F)F`: the values for the Inhibition with Plasmodium falciparum [1], with Plasmodium falciparum [2] and in the assay with HepG2 were 98%, 90% and 10%, respectively.

As to `COC(=O)c1cccc(CNCc2ccc(-c3ccc(-c4nc5cc(F)ccc5[nH]4)s3)cc2)c1.O=C(O)C(F)(F)F`, the Inhibition in the assay on Plasmodium falciparum [1] worked out at 100%; in the assay on Plasmodium falciparum [2], 82%; with HepG2 it was 4%.

With `CN1CCC(NCc2ccc(-c3cccc(S(=O)(=O)NCCc4ccccn4)c3)cc2)CC1.O=C(O)C(F)(F)F`, the Inhibition is given as 84% with Plasmodium falciparum [1], 0% in the assay on Plasmodium falciparum [2] and 42% in the assay on HepG2.

For the molecule `CCCCCCCN1CC[C@@H](CCCc2ccnc3ccc(OCCN4CCOCC4)cc23)[C@@H](CC)C1.O=C(O)C(=O)O`, the figures for the Inhibition in the assay on Plasmodium falciparum [1], in the assay with Plasmodium falciparum [2] and in the assay with HepG2 were 89%, 3% and 14%, respectively.

As for `COc1cc(OC)c(NC(=O)C2c3ccccc3C(=O)N(CC(C)C)C2c2cccs2)cc1Cl` (stereo not given), the Inhibition with Plasmodium falciparum [1] was found to be 100%; with Plasmodium falciparum [2] it was 100%; in the assay with HepG2 it was 9%.

For `Nc1ncc(Cc2ccc3c(ccc4ccccc43)c2)c(N)n1`, the Inhibition was 97% in the assay with Plasmodium falciparum [1], 3% with Plasmodium falciparum [2] and 9% with HepG2.
